Measured values from the supplement of paper PMC10849652.
Targets with a hit are over-represented here; the source holds about 7,900 in all. About 0.6% of all pairs of compound and target were hits. Unmarked numbers belong to inactive results.

Key:
Assay in all cases: log2 fold change, soluble protein after heating vs DMSO (PISA); higher = thermal stabilisation; K562 cells, 10 uM, 30 min; active = over 0.2 and 3.5 SD of the protein, either way, in both replicates (recomputed)
erlotinib = compound: C#Cc1cccc(Nc2ncnc3cc(OCCOC)c(OCCOC)cc23)c1 [erlotinib]
How it was run: (§1)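 K562 cells at 2×10^6 cells/mL were treated for 30 min with 10 μM compound, and aliquots were heated for 3 min over 48°C-58°C before pooling. Extraction used PBS with 0.5% NP-40 at 4°C, and soluble protein was the supernatant after 21,000xg for 90 min, measured by TMTpro 16plex LC-MS/MS with channel sums equalised. Thermal stability values, relative to control samples and from duplicates, are log2 fold changes.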

[1] = compound: C/C(=N\NC(=O)C1=CC(=CC=C1)S(=O)(=O)N2CCOCC2)/C3=C(C=CC(=C3)Cl)O
How it was run: as §1

[2] = compound: C1=CC(=C(C=C1Cl)C2=NC3=NC=CN=C3C(=N2)NC4=CC=NC=C4)F
How it was run: as §1

[3] = compound: C1=CC(=CC=C1C2=NC3=C(N2)C=C(C=C3)C(=O)N)OC4=CC=C(C=C4)Cl
How it was run: as §1

[4] = compound: C1=CC2=C(C=CC(=C2)/C=C\3/C(=O)NC(=NCC4=CC=CS4)S3)N=C1
How it was run: as §1

[5] = compound: C1=CC2=NC=CN=C2C=C1/C=C/3\C(=O)NC(=O)S3
How it was run: as §1

[6] = compound: C1=CC=C(C=C1)C2=NC(=C(N2)C3=CC=NC=C3)C4=CC(=C(C=C4)Cl)O
How it was run: as §1

[7] = compound: C1=CC=C2C(=C1)C3=NNC4=CC=CC(=C43)C2=O
How it was run: as §1

[8] = compound: C1CCN(C1)C(=O)NC2=CC=CC(=C2)NC3=NC=C(C(=N3)NCCC4=CN=CN4)Br
How it was run: as §1

[9] = compound: C1CN(CCC1(CC2=CC=C(C=C2)Cl)N)C3=NC=NC4=C3C=CN4
How it was run: as §1

IRAK-1-4 Inhibitor I = compound: C1COCCN1CCN2C3=CC=CC=C3N=C2NC(=O)C4=CC(=CC=C4)[N+](=O)[O-] [IRAK-1-4 Inhibitor I]
How it was run: as §1

ibrutinib = compound: C=CC(=O)N1CCC[C@@H](n2nc(-c3ccc(Oc4ccccc4)cc3)c3c(N)ncnc32)C1 [ibrutinib]
How it was run: as §1

[10] = compound: CC(=O)c1cnc2ccc(-c3cc(Cl)c(O)c(Cl)c3)nc2c1N[C@H]1CC[C@H](CN(C)C)CC1
How it was run: as §1

ralimetinib = compound: CC(C)(C)Cn1c(N)nc2ccc(-c3[nH]c(C(C)(C)C)nc3-c3ccc(F)cc3)nc21 [ralimetinib]
How it was run: as §1

[11] = compound: CC(C)(O)CC(=O)NCCn1ccc2ncnc(Nc3ccc(Oc4cccc(C(F)(F)F)c4)c(Cl)c3)c21
How it was run: as §1

[12] = compound: CC(C)C1=C2N=C(C=C(N2N=C1)NCC3=CC=CC=C3)NCCCCCCN
How it was run: as §1

[13] = compound: CC(C)C[C@@H](C=O)NC(=O)[C@H](CC(C)C)NC(=O)[C@H](CC(C)C)NC(=O)OCc1ccccc1
How it was run: as §1

pinometostat = compound: CC(C)N(C[C@H]1O[C@@H](n2cnc3c(N)ncnc32)[C@H](O)[C@@H]1O)[C@H]1C[C@@H](CCc2nc3cc(C(C)(C)C)ccc3[nH]2)C1 [pinometostat]
How it was run: as §1

[14] = compound: CC1=C(C(CC(=O)N1)C2=CC=C(C=C2)C(F)(F)F)C(=O)NC3=C(C=C4C(=C3)C=NN4)F
How it was run: as §1

[15] = compound: CC1=C(C2=C(C=C1)C(=O)C3=CC=CC=C3N2CCCN)C
How it was run: as §1

Chain of UniProt Q9UKV3 (Q9UKV3 whole entry, looked up): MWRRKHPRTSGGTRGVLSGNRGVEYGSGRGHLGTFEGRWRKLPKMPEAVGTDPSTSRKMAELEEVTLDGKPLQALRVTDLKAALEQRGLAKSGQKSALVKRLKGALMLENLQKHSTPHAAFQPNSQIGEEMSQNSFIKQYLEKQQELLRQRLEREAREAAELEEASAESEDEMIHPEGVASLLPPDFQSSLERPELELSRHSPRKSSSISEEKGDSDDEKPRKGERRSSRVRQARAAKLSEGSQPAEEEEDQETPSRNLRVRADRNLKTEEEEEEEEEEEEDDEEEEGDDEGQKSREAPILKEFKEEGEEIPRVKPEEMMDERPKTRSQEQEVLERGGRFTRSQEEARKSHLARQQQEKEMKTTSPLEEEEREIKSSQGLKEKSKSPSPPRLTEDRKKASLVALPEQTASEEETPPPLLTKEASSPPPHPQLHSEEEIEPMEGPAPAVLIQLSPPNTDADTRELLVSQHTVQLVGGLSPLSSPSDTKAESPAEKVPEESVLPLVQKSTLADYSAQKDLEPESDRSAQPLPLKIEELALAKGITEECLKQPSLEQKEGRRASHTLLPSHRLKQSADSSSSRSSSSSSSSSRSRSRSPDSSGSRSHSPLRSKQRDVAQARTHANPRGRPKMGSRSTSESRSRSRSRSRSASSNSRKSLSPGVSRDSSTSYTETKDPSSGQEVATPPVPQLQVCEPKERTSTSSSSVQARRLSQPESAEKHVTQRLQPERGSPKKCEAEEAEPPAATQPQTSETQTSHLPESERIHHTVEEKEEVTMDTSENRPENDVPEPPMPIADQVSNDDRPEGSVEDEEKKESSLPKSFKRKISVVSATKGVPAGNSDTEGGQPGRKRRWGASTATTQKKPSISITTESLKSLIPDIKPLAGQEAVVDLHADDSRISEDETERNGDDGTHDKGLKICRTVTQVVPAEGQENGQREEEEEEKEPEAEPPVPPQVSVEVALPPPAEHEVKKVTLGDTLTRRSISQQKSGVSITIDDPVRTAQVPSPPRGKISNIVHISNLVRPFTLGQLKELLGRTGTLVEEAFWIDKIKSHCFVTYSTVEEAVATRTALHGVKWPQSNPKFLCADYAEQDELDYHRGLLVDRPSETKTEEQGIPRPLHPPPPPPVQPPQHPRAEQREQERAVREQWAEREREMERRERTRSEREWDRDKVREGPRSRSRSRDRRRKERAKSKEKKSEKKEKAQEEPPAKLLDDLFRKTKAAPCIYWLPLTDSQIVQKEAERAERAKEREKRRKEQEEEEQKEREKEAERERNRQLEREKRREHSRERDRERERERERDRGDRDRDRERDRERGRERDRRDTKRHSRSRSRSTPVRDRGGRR
Chain of UniProt Q5JTZ9 (Q5JTZ9 whole entry, looked up): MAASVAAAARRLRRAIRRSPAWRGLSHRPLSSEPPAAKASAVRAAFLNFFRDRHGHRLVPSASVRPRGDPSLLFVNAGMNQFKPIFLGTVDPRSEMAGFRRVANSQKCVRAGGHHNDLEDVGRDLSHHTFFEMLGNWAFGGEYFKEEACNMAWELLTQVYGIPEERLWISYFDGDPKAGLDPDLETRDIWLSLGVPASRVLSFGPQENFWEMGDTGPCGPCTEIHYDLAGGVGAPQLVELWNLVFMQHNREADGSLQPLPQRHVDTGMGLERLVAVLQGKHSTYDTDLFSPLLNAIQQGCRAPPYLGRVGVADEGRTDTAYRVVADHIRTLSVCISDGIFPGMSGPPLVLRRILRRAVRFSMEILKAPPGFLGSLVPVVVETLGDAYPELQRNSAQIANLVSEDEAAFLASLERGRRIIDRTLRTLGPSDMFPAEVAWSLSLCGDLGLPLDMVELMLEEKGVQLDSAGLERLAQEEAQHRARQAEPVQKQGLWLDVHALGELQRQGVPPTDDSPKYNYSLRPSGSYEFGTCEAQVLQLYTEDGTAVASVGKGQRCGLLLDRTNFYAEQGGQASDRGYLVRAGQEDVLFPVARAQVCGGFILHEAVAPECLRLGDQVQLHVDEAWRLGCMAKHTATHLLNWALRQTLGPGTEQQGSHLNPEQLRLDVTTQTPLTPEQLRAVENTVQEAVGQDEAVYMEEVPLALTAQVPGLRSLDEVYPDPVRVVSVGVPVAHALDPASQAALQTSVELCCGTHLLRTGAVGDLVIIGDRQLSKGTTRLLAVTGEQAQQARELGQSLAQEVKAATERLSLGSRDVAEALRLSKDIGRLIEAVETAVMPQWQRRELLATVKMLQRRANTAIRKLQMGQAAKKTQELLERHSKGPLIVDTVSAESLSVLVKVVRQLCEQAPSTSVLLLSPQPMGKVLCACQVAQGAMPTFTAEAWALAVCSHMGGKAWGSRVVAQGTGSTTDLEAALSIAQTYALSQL
Chain of UniProt Q8N6S5 (Q8N6S5 whole entry, looked up): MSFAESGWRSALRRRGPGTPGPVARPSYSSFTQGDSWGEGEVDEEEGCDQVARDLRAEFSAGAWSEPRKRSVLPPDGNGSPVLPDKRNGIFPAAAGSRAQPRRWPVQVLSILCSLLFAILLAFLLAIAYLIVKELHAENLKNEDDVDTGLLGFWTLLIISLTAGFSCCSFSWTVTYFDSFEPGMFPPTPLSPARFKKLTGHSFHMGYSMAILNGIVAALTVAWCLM
Chain of UniProt Q9Y6E2 (Q9Y6E2 whole entry, looked up): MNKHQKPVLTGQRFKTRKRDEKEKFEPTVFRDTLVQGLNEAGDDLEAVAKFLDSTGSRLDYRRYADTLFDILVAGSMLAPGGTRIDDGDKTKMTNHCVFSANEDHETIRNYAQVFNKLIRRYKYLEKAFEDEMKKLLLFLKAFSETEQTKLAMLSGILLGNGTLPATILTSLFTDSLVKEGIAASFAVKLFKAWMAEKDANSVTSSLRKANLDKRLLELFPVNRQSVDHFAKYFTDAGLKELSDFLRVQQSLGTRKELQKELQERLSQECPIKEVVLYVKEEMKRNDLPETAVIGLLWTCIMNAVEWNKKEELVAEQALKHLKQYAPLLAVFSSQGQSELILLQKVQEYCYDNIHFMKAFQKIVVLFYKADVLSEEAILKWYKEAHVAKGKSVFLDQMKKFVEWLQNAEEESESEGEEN
Chain of UniProt Q9UII2 (Q9UII2 whole entry, looked up): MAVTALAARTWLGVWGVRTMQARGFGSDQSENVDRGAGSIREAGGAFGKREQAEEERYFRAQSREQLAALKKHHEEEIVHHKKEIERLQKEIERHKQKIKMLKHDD
Chain of UniProt Q7Z3C6 (Q7Z3C6 whole entry, looked up): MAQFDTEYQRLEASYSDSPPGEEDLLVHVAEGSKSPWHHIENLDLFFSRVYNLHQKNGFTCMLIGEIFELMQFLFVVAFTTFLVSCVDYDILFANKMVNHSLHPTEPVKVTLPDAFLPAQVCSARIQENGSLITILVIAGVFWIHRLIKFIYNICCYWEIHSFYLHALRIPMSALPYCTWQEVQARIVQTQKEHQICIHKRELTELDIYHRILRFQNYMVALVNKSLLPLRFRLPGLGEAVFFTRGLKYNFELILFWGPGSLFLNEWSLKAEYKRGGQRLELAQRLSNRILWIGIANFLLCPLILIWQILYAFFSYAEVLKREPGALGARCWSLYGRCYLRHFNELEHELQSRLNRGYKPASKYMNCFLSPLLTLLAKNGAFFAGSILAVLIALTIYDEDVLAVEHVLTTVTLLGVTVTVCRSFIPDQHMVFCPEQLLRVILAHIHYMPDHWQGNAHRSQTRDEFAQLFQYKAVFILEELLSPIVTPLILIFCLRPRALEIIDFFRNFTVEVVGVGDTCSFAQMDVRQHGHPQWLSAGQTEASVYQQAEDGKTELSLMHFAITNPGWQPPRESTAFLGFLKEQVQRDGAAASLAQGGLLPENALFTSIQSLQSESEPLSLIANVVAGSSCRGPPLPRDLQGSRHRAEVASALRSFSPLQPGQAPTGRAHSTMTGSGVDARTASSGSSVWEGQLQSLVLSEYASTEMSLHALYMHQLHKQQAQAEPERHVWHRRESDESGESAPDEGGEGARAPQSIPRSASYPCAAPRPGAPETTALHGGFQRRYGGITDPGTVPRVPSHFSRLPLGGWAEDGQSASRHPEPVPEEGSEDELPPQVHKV
Chain of UniProt P53367 (P53367 whole entry, looked up): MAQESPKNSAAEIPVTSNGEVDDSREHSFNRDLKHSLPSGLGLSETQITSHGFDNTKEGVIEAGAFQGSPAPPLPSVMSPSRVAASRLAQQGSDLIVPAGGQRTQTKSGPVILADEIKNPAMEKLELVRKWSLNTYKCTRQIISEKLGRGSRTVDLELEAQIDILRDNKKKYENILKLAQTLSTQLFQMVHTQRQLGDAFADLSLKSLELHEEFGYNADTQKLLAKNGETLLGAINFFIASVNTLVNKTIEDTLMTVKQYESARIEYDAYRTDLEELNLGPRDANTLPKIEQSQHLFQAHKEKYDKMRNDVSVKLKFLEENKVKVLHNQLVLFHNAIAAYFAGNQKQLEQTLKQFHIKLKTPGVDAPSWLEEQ
Chain of UniProt Q9Y6H3 (Q9Y6H3 whole entry, looked up): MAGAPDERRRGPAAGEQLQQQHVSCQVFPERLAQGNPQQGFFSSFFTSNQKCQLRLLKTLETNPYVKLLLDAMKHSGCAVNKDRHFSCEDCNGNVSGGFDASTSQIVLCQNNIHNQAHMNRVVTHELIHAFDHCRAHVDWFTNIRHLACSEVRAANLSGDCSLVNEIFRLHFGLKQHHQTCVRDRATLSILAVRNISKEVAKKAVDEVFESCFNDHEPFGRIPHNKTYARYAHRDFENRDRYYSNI
Chain of UniProt Q15904 (Q15904 whole entry, looked up): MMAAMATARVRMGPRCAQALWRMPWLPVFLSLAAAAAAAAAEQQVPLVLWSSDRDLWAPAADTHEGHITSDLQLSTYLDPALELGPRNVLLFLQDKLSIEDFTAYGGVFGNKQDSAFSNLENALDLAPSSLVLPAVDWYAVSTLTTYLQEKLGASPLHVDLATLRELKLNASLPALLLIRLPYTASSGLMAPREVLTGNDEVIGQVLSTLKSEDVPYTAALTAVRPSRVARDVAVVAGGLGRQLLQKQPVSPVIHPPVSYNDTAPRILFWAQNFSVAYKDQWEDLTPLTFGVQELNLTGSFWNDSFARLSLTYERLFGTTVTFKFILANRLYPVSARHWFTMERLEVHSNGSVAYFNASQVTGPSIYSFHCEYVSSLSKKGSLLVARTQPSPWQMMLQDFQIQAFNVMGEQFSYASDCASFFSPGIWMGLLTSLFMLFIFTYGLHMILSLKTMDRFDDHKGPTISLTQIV

Row | Target | log2 fold change (erlotinib) | log2 fold change [1] | log2 fold change [2] | log2 fold change [3] | log2 fold change [4] | log2 fold change [5] | log2 fold change [6] | log2 fold change [7] | log2 fold change [8] | log2 fold change [9] | log2 fold change (IRAK-1-4 Inhibitor I) | log2 fold change (ibrutinib) | log2 fold change [10] | log2 fold change (ralimetinib) | log2 fold change [11] | log2 fold change [12] | log2 fold change [13] | log2 fold change (pinometostat) | log2 fold change [14] | log2 fold change [15]
1 | AARS2 (UniProt Q5JTZ9) | 0.148 | -0.035 | 0.058 | -0.019 | 0.083 | 0.011 | 0.025 | 0.021 | -0.003 | 0.021 | 0 | -0.025 | -0.025 | -0.011 | -0.099 | -0.15 | -0.013 | 0.006 | 0.002 | 0.048
2 | ASNS (UniProt P08243) | 0.006 | 0.004 | 0.053 | -0.015 | 0.012 | -0.011 | 0.034 | -0.008 | 0.002 | 0.02 | 0.046 | 0.015 | 0.006 | -0.033 | -0.029 | 0.017 | -0.003 | -0.034 | -0.007 | -0.007
3 | ARL6IP6 (UniProt Q8N6S5) | 0.064 | 0.116 | -0.102 | 0.034 | -0.006 | 0.001 | 0.201 | -0.087 | 0.01 | -0.036 | 0.12 | 0.056 | 0.168 | 0.413 (active) | 0 | -0.049 | -0.199 | 0.069 | -0.014 | 0.02
4 | ATG9A (UniProt Q7Z3C6) | 0.044 | 0.03 | 0.057 | -0.003 | 0.047 | 0.021 | 0.045 | -0.005 | -0.026 | -0.023 | 0 | 0.081 | -0.091 | -0.023 | -0.056 | -0.176 | 0.06 | 0.015 | -0.003 | 0.038
5 | BZW2 (UniProt Q9Y6E2) | -0.018 | 0.106 | 0.054 | -0.016 | 0.033 | 0.026 | 0.022 | 0.013 | 0.037 | -0.021 | 0.04 | -0.043 | 0 | -0.016 | -0.121 | -0.163 | -0.003 | -0.011 | -0.005 | 0.014
6 | ATP23 (UniProt Q9Y6H3) | 0.021 | -0.079 | -0.017 | 0.033 | 0.051 | 0.027 | 0.009 | 0.033 | 0.007 | -0.014 | 0.091 | -0.009 | -0.004 | -0.043 | 0.02 | -0.136 | 0.025 | -0.014 | 0.011 | -0.01
7 | ACIN1 (UniProt Q9UKV3) | 0.116 | -0.1 | -0.033 | 0.006 | 0.051 | 0.007 | 0 | -0.012 | -0.041 | -0.038 | -0.052 | 0.004 | -0.155 | 0.063 | 0.043 | -0.022 | -0.026 | -0.006 | -0.017 | -0.369 (active)
8 | ATP5IF1 (UniProt Q9UII2) | 0.001 | -0.122 | 0.032 | -0.005 | -0.104 | 0.007 | -0.051 | 0.153 | 0.053 | 0.032 | 0.121 | 0.012 | 0.018 | -0.1 | 0.099 | 0.056 | -0.048 | -0.06 | 0.009 | -0.006
9 | ADAM15 (UniProt Q13444) | 0.314 | 0.154 | 0.03 | -0.223 | 0.035 | 0.068 | 0.043 | 0.08 | -0.042 | 0.013 | -0.026 | 0.045 | -0.199 | 0.024 | 0.008 | 0.14 | 0.053 | 0.046 | 0.027 | 0.033
10 | ATP1A1 (UniProt P05023) | 0.003 | 0.02 | 0.017 | -0.012 | -0.036 | 0.012 | -0.017 | -0.032 | -0.015 | 0.057 | 0.071 | 0.03 | 0.007 | -0.029 | -0.006 | 0.182 | -0.002 | -0.006 | 0.001 | 0.009
11 | ARFIP1 (UniProt P53367) | 0.217 | -0.121 | 0.087 | 0.094 | 0.115 | 0.62 | -0.126 | -0.013 | 0 | 0.044 | -0.034 | -0.117 | -0.075 | -0.104 | -0.031 | -0.011 | -0.029 | 0.006 | 0.014 | 0.164
12 | ATP6AP1 (UniProt Q15904) | -0.009 | -0.031 | -0.036 | 0.029 | -0.08 | -0.022 | -0.128 | -0.004 | 0.01 | -0.079 | -0.02 | 0 | -0.035 | 0.01 | 0.035 | -0.091 | 0.02 | 0.101 | 0.047 | -0.024
